For 16 compounds, Potency results are on record in PubChem BioAssay (NCATS).

Inconclusive results are not listed. Active and inactive are the calls of the source. Calls follow the shape of the dose curve; as a rule, active = well fitted curve in the direction sought with a large enough effect; inconclusive = small, poorly fitted or top-dose-only effect, or another doubt; inactive = no such curve, though single readings can be large; an effect the other way counts as inactive or inconclusive.

A short description of assay [1]: Quantitative High-Throughput drug screen in 47 multiple myeloma cell lines against the NCATS MIPE library collection: KMS26_JCRB cell viability assay (AID 1918975). Also: nearly all actives have a fitted effect of over 45% in size. Summed up: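 Approved and investigational drugs from MIPE 4.0 were added by pin tool to 500 cells per well. After 48 hours at 37C, ATP-based CellTiter-Glo luminescence indicated remaining viability.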

Assay [2] is described as follows: Quantitative High-Throughput drug screen in 47 multiple myeloma cell lines against the NCATS MIPE library collection: NCIH929_DSMZ cell viability assay (AID 1918978). Also: nearly all actives have a fitted effect of over 35% in size. Summed up:
(§1)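 ATP-based CellTiter-Glo luminescence after 48 h drug exposure (37 °C, 5% CO2) of 500 myeloma cells per well. DMSO-only wells set 100% viability, media-only wells 0%; MIPE 4.0 library added by pin tool.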

Assay [3] in a line: Quantitative High-Throughput drug screen in 47 multiple myeloma cell lines against the NCATS MIPE library collection: MM1S_ATCC cell viability assay (AID 1918980). Also: nearly all actives have a fitted effect of over 45% in size. In short, it runs like this:
as §1

Assay [4] in a line: Quantitative High-Throughput drug screen in 47 multiple myeloma cell lines against the NCATS MIPE library collection: L363_DSMZ cell viability assay (AID 1918984). Also: nearly all actives have a fitted effect of over 40% in size. In short, it runs like this:
as §1

Assay [5] in a line: Quantitative High-Throughput drug screen in 47 multiple myeloma cell lines against the NCATS MIPE library collection: KMS34_JCRB cell viability assay (AID 1918985). Also: nearly all actives have a fitted effect of over 40% in size. In short, it runs like this: as §1
Assay [6] is described as follows: Quantitative High-Throughput drug screen in 47 multiple myeloma cell lines against the NCATS MIPE library collection: MM1R_ATCC cell viability assay (AID 1918981). Also: nearly all actives have a fitted effect of over 35% in size. Summed up:
as §1

The nature of assay [7]: Quantitative High-Throughput drug screen in 47 multiple myeloma cell lines against the NCATS MIPE library collection: KMS28PE_JCRB cell viability assay (AID 1918983). Also: nearly all actives have a fitted effect of over 35% in size. In short, it runs like this:
as §1

A short description of assay [8]: Quantitative High-Throughput drug screen in 47 multiple myeloma cell lines against the NCATS MIPE library collection: OCIMY7_PLB cell viability assay (AID 1918987). Also: nearly all actives have a fitted effect of over 65% in size. In short, it runs like this:
as §1

A short description of assay [9]: Quantitative High-Throughput drug screen in 47 multiple myeloma cell lines against the NCATS MIPE library collection: MOLP8_DSMZ cell viability assay (AID 1918977). Also: nearly all actives have a fitted effect of over 45% in size. In short, it runs like this: as §1
A short description of assay [10]: Quantitative High-Throughput drug screen in 47 multiple myeloma cell lines against the NCATS MIPE library collection: KMS21BM_JCRB cell viability assay (AID 1918974). In short, it runs like this:
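Myeloma cell lines, 500 cells per well, exposed to MIPE 4.0 library compounds for 48 h at 37C, 5% CO2. Viability from ATP by CellTiter-Glo luminescence; normalised to DMSO (100%) and media-only (0%) wells.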
Potency is read from the fitted curve at half-maximal effect.

With `C#CCN(C)[C@H](C)Cc1ccccc1`, the Potency result in assay [1], in assay [2], in [3], in assay [4] and in [5] was “inactive” in each case.
In the case of `C[C@@H]1O[C@@H](O[C@H]2C[C@@H](O)[C@]3(CO)[C@H]4[C@H](O)C[C@]5(C)[C@@H](C6=CC(=O)OC6)CC[C@]5(O)[C@@H]4CC[C@]3(O)C2)[C@H](O)[C@H](O)[C@H]1O`, the Potency in [1] was 105 nM (active); in assay [2], 59 nM (active); in assay [3], 59 nM (active); in [6] it was 52.6 nM (active); in [7], 20.9 nM (active); in [4] it was 46.9 nM (active). Besides, the Potency in assay [5] was 59 nM (active); in [8] it was 14.8 nM (active).
For `Cc1cc(SCc2sc(-c3ccc(C(F)(F)F)c(F)c3)nc2C)ccc1OCC(=O)O`, the Potency was 4690 nM (active) in [1], 20900 nM (active) in [2], 9350 nM (active) in [3] and 20900 nM (active) in assay [8].
As to `Cc1cccc(C)c1NC(=O)CN1CCCC1=O`, the Potency result in assay [1], in assay [2], in assay [6], in assay [7], in [4] and in assay [5] was “inactive” each time. In addition, in assay [8], the Potency result is “inactive”. The Potency in [3] was 235 nM (active).
With `CC(C)CC(N(C)C)C1(c2ccc(Cl)cc2)CCC1` (centres undefined), the Potency result in assay [1], in assay [9], in assay [2], in assay [4] and in [5] was “inactive” throughout. For the same compound, the Potency in assay [3] was 5260 nM (active).
On to `O=P1(NCCCl)OCCCN1CCCl` (centres undefined), for which the results for the Potency in [10] and in [8] were 7430 nM (active) and 8330 nM (active), respectively. The Potency result in [1], in assay [9] and in assay [2] was “inactive” in each case.
`O=C1CC[C@@]2(O)[C@H]3Cc4ccc(O)c5c4[C@@]2(CCN3CC2CC2)[C@H]1O5`: the Potency result in assay [1], in [2], in [3], in [7] and in assay [5] was “inactive” in each case.
As for `COc1ccc(C(CN(C)C)C2(O)CCCCC2)cc1` (centres undefined), the Potency result in [1], in [9], in assay [2], in assay [6], in assay [4] and in assay [5] was “inactive” throughout.
Regarding `Fc1ccc(C(OCCN2CCN(CCCc3ccccc3)CC2)c2ccc(F)cc2)cc1`, the Potency is 16600 nM (active) in [1]; 13200 nM (active) in assay [2]; 18700 nM (active) in assay [3]; 16600 nM (active) in assay [6]; 23500 nM (active) in assay [7]; 7430 nM (active) in assay [8]. Besides, the Potency entry in assay [4] is “inactive”.
In the case of `C[C@@H]1[C@@H](CC(C[C@H]2O[C@@H]3O[C@]4(C)CC[C@@H]5[C@H](C)CC[C@@H]([C@H]2C)[C@@]35OO4)C[S+](=O)([O-])c2ccc(COC(=O)N(C)C)cc2)O[C@@H]2O[C@]3(C)CC[C@H]4[C@H](C)CC[C@@H]1[C@@]24OO3` (some centres undefined), the Potency was 296 nM (active) in [1]; 187 nM (active) in assay [9]; 83.3 nM (active) in assay [2]; 526 nM (active) in [3]; 332 nM (active) in assay [6]; 209 nM (active) in [7]. Moreover, the Potency in [4] is 46.9 nM (active); in [5], 74.3 nM (active); in assay [8], 83.3 nM (active).
Turning to `N[C@@H](Cc1ccc(N(CCCl)CCCl)cc1)C(=O)O`, the Potency in assay [1] was 23500 nM (active); in assay [9], 5900 nM (active); in [2] it was 3320 nM (active); in assay [3], 13200 nM (active); in assay [6], 2640 nM (active); in assay [7], 16600 nM (active). In addition, the Potency in assay [4] is 5260 nM (active); in assay [5] it was 16600 nM (active); in [8] it was 662 nM (active).
Regarding `CC1=C2C[C@@H]3[C@@H](CC=C4C[C@@H](O)CC[C@@]43C)[C@@H]2CC[C@]12O[C@H]1C[C@H](C)CN[C@H]1[C@H]2C`, the Potency entry in [1], in assay [9], in [2] and in [5] was “inactive” in each case. In assay [6], the Potency is 14800 nM (active).
On to `CN(C)CCc1ccc(O)cc1`, for which the Potency entry in assay [10], in assay [1], in [9], in assay [2], in assay [3] and in assay [6] was “inactive” throughout. In addition, the Potency result in assay [7], in [5] and in assay [8] was “inactive” each time.
Regarding `O=c1[nH]c2ccccc2n1CCCN1CCC(n2c(=O)[nH]c3cc(Cl)ccc32)CC1`, the Potency in [10] is 118 nM (active); in [3], 41.8 nM (active). The Potency entry in assay [9], in [6] and in [7] was “inactive” in each case.
For the compound `C=C(C)[C@H]1Cc2c(ccc3c2O[C@@H]2COc4cc(OC)c(OC)cc4[C@@H]2C3=O)O1`, the Potency is 209 nM (active) in [10]; 1870 nM (active) in assay [2]; 1320 nM (active) in assay [3]; 526 nM (active) in assay [6]; 148 nM (active) in assay [4]; 1050 nM (active) in assay [8].
`Cc1sc2c(c1C)C(c1ccc(Cl)cc1)=N[C@@H](CC(=O)OC(C)(C)C)c1nnc(C)n1-2`: the Potency in [1] is 526 nM (active); in [2] it was 148 nM (active); in assay [3] it was 1320 nM (active); in assay [6] it was 332 nM (active); in assay [7], 235 nM (active); in assay [4], 132 nM (active). Also, the Potency in assay [5] was 235 nM (active).
